This note sets out measurements from PubChem BioAssay (Tox21).

Records with an inconclusive call do not appear. Active and inactive are the calls of the source. Unless noted, calls follow the shape of the dose curve; as a rule, active = well fitted curve in the direction sought with a large enough effect in the repeat runs; inconclusive = weak or mixed curves; inactive = no such curve, though single readings can be large; an effect the other way counts as inactive or inconclusive.

A short description of experiment [1]: qHTS assay to test for compound auto fluorescence at 535 nm (green) in HEK293 cells (AID 720680).
The nature of experiment [2]: qHTS assay to test for compound auto fluorescence at 460 nm (blue) in HEK293 cell free culture (AID 720681). Summed up:
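Test compounds were pinned into cell-free culture medium (DMEM with 10% FBS) and fluorescence was read directly at Ex/Em 405/460 nm. Signals were expressed as fluorescence equivalents of triamterene, with DMSO vehicle as control.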
Background: Quantitative high-throughput screening tests each substance at several concentrations.

A short description of experiment [3]: qHTS assay to test for compound auto fluorescence at 590 nm (red) in HEK293 cell free culture (AID 720683). Summed up: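 Tox21 10K library compounds were pinned into cell-free DMEM with 10% FBS and fluorescence was read at excitation 540 nm. Activity is expressed as Rose Bengal sodium equivalency.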
Experiment [4] can be described thus: qHTS assay to test for compound auto fluorescence at 590 nm (red) in HepG2 cell free culture (AID 720684). Put shortly: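 Readout: intrinsic compound fluorescence at 590 nm emission after 540 nm excitation, scaled to Rose Bengal sodium. Matrix was cell-free MEM with 10% FBS; DMSO vehicle wells served as control.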
Experiment [5] can be described thus: qHTS assay to test for compound auto fluorescence at 460 nm (blue) in HepG2 cell free culture (AID 720685). Put shortly: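 Cell-free plates of MEM plus 10% FBS received 23 nL compound or DMSO vehicle; blue-channel (405/460 nm) intensity scored against triamterene as reference fluorophore.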
The nature of experiment [6]: qHTS assay to test for compound auto fluorescence at 535 nm (green) in HepG2 cell free culture (AID 720686).
Experiment [7] in a line: qHTS assay to test for compound auto fluorescence at 460 nm (blue) in HepG2 cells (AID 720687). Put shortly: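 Cells (2,000/well in MEM with 10% FBS) attached overnight at 37 C, then were exposed to compound or DMSO for 1 hr at 37 C, 5% CO2. Fluorescence read at Ex/Em 405/460 nm, expressed as triamterene-equivalent signal.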
Experiment [8] can be described thus: qHTS assay to identify small molecule antagonists of the glucocorticoid receptor (GR) signaling pathway - cell viability counter screen (AID 720693). Also: nearly all actives have a fitted effect of over 55% in size.
A short description of experiment [9]: qHTS assay for identifying genotoxic compounds that show differential cytotoxicity against isogenic chicken DT40 cell lines with known DNA damage response pathways - wild type cell line (AID 743012). Also: nearly all actives have a fitted effect of over 60% in size. Also: potency is read from the fitted curve at half-maximal effect. Summed up:
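CellTiter-Glo luminescence readout of viability in wild type DT40 cells after 40 h compound exposure at 37 C/5% CO2; 300 cells/well; reagent incubated 30 min at room temperature before reading.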

Experiment [10] can be described thus: qHTS assay to identify small molecule antagonists of the androgen receptor (AR) signaling pathway - cell viability counter screen (AID 743033; also: nearly all actives have a fitted effect of over 45% in size).
Experiment [11] in a line: qHTS assay to identify small molecule antagonists of the androgen receptor (AR) signaling pathway using the MDA cell line - cell viability counter screen (AID 743041; also: nearly all actives have a fitted effect of over 45% in size). Put shortly:
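qHTS viability read-out; MDA-kb2 AR-luc; R1881-stimulated; 16 h exposure at 37C, 0% CO2; CellTiter-Fluor, 30 min; fluorescence intensity.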

Experiment [12] has as its target Glucocorticoid receptor (Homo sapiens) (UniProt P04150). Description: qHTS assay to identify small molecule agonists of the glucocorticoid receptor (GR) signaling pathway (AID 720691; active = well fitted activation curve with a large enough effect in the signal ratio in the repeat runs, not every such curve was filed as active; the % refers to the signal ratio). Particulars: GR-bla HeLa, beta-lactamase reporter ratio, 18 h; activation: at 62.4 µM (top of the series). Put shortly:
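HeLa GR-bla reporter line; cells pre-incubated 4 h, compound in DMSO 18 h at 37 C; LiveBLAzer B/G FRET substrate 2 h RT; fluorescence intensity read-out.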

The target is the same in experiment [13]. Put plainly: qHTS assay to identify small molecule antagonists of the glucocorticoid receptor (GR) signaling pathway (AID 720692; active = well fitted inhibition curve with a large enough effect in the signal ratio in the repeat runs, not every such curve was filed as active; the % refers to the signal ratio). Put shortly: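 Read-out: beta-lactamase FRET substrate fluorescence, 2 h at room temperature, in HeLa cells stably carrying a GRE-driven bla reporter. Compounds were co-incubated with 5 nM dexamethasone agonist (final) for 18 h at 37 C.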

Experiment [14] can be described thus: qHTS assay for identifying genotoxic compounds that show differential cytotoxicity against isogenic chicken DT40 cell lines with known DNA damage response pathways - Rev3 mutant cell line (AID 743014). Also: nearly all actives have a fitted effect of over 55% in size. Also: potency is read from the fitted curve at half-maximal effect.
Experiment [15] in a line: qHTS assay for identifying genotoxic compounds that show differential cytotoxicity against isogenic chicken DT40 cell lines with known DNA damage response pathways - Rad54/Ku70 mutant cell line (AID 743015). Also: nearly all actives have a fitted effect of over 60% in size.
Experiment [16] in a line: qHTS assay to test for compound auto fluorescence at 535 nm (green) in HEK293 cell free culture (AID 720682). Put shortly: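 No cells present: wells hold DMEM supplemented with 10% FBS, into which compound or vehicle is pinned. Green emission is then recorded (485 nm excitation, 535 nm emission) and scaled to fluorescein.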

Sequence of Glucocorticoid receptor (Homo sapiens) (P04150 whole entry, looked up): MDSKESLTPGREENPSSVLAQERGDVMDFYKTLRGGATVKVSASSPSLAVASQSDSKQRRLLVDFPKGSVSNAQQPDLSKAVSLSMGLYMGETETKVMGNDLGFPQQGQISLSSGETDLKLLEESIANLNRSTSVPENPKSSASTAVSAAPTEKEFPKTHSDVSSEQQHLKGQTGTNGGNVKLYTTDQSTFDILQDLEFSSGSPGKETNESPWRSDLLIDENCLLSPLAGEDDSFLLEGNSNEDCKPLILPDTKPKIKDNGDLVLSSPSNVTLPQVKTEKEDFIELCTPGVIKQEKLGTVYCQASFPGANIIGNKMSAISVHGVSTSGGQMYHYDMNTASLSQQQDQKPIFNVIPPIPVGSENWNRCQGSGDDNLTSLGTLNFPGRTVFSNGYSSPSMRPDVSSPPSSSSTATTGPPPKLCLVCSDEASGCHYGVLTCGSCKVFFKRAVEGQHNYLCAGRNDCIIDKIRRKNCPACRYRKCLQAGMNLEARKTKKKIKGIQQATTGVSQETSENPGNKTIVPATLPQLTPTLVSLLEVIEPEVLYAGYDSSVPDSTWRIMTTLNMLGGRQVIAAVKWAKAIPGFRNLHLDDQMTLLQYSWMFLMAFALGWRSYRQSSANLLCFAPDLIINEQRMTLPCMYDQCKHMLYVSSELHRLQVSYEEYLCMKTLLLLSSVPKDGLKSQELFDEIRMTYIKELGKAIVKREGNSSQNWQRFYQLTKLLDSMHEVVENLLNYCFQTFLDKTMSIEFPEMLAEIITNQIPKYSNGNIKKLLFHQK

Consider `FC(F)(F)C(F)(F)C(F)(F)C(F)(F)C(F)(F)F`, for which the outcome in experiment [1], in [3] and in experiment [4] was inactive. Besides, the Potency result in [2], in experiment [5], in experiment [6], in [7], in experiment [8] and in experiment [9] was “inactive” in each case. The Potency result in experiment [10] and in experiment [11] was “inactive” in each case.

With `NC(=O)[C@H]1O[C@@H](O)[C@H](O)[C@@H](O)[C@@H]1O`, the result in [1], in experiment [3] and in experiment [4] was inactive. Also, the Potency entry in experiment [2], in experiment [5], in experiment [6], in experiment [7], in experiment [12] and in [13] was “inactive” throughout. Besides, the Potency result in experiment [8], in experiment [9], in experiment [14], in experiment [15], in experiment [10] and in experiment [11] was “inactive” in each case.

With `CNCC(=O)N[C@@H](CCCN=C(N)N)C(=O)N[C@H](C(=O)N[C@@H](Cc1ccc(O)cc1)C(=O)N[C@H](C(=O)N[C@@H](Cc1cnc[nH]1)C(=O)N1CCC[C@H]1C(=O)N[C@@H](C)C(=O)O)C(C)C)C(C)C`, the call in experiment [1], in [3] and in [4] was inactive. Also, the Potency entry in experiment [2], in experiment [5], in experiment [6], in experiment [7], in experiment [12] and in [13] was “inactive” throughout. In addition, the Potency entry in experiment [8], in experiment [9], in [15], in experiment [10] and in [11] was “inactive” throughout.

For the compound `CC(Cc1ccc(O)c(O)c1)C(C)Cc1ccc(O)c(O)c1` (stereo not given), the compound was called inactive in experiment [1], in [3] and in [4]. The Potency entry in [2], in experiment [5], in [6], in experiment [7], in [10] and in experiment [11] was “inactive” throughout. Moreover, the Potency is 13.7 µM (active) in [9] and 30.6 µM (active) in [14].

In the case of `NCCO/C=C/[C@H](N)C(=O)O`, the call in experiment [1], in experiment [16], in experiment [3] and in experiment [4] was inactive. For the same compound, the Potency result in experiment [5], in experiment [6], in experiment [7], in experiment [12], in experiment [13] and in [8] was “inactive” throughout. In addition, the Potency entry in experiment [15], in [10] and in experiment [11] was “inactive” in each case.

With `Nc1cc(Cl)c(NC2=NCCN2)c(Cl)c1`, the compound was called inactive in experiment [1], in experiment [3] and in experiment [4]. Also, the Potency result in experiment [2], in [5], in experiment [6], in experiment [7], in [12] and in experiment [13] was “inactive” each time. Further, the Potency entry in experiment [8], in experiment [9], in experiment [15], in experiment [10] and in [11] was “inactive” throughout.

As for `COC(=O)[C@H]1[C@H]2C[C@H]3c4[nH]c5ccccc5c4CCN3C[C@H]2CC[C@@H]1O`, the outcome in experiment [1], in experiment [3] and in experiment [4] was inactive. Also, the Potency entry in experiment [2], in experiment [5], in experiment [6], in [7], in experiment [8] and in experiment [9] was “inactive” in each case. The Potency entry in experiment [15], in [10] and in [11] was “inactive” each time.

Consider `CCCCC[C@H](O)/C=C/[C@@H]1[C@@H](C/C=C\CCCC(=O)O)[C@@H](O)C[C@H]1O`, for which, in [1], the compound was called inactive. Also, the Potency entry in experiment [2], in experiment [5], in experiment [6], in experiment [12], in experiment [8] and in [14] was “inactive” throughout. Moreover, the Potency result in experiment [15], in experiment [10] and in [11] was “inactive” throughout.
